Source: PubChem BioAssay (Tox21)
The source made the active and inactive calls. A call without a number means that no potency is given here. The call rests on the fitted dose curve; in most records, active means well fitted inhibition curve with a large enough effect in the repeat runs (not every such curve was filed as active); inconclusive means weak or mixed curves; inactive means flat fitted curve, though single readings scatter.

Molecular target: Thyrotropin-releasing hormone receptor (Homo sapiens) (UniProt P34981)
Sequence (P34981 whole entry, looked up): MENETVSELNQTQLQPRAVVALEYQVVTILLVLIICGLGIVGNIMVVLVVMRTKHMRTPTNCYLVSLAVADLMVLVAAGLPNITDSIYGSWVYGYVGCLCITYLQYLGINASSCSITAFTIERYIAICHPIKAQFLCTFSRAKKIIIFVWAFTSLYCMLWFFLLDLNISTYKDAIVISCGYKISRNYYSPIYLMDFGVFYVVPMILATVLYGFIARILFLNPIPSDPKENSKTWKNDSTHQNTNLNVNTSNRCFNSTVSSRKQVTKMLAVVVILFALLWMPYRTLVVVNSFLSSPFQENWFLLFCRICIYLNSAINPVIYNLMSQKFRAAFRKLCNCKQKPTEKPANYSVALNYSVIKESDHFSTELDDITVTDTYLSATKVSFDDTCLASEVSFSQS
Test: qHTS assay to identify small molecule antagonists of the thyrotropin-releasing hormone receptor (TRHR) signaling pathway (AID 1346877)
Settings: TRHR-HEK293, TRH-induced calcium fluorescence, antagonist mode; series mostly up to 51.3 µM
Excerpt: National Center for Advancing Translational Sciences [NCATS]
NIH Chemical Genomics Center [NCGC]
U.S. Environmental Protection Agency [EPA]
National Institutes of Environmental Health Sciences [NIEHS]
National Toxicology Program [NTP]
U.S. Food and Drug Administration [FDA]
Thyrotropin-releasing hormone (TRH) receptor (TRHR) is a G-protein-coupled receptor which binds the tripeptide thyrotropin releasing hormone. TRHR is found in the brain and, when bound by TRH, acts (through phospholipase C) to increase intracellular inositol trisphosphate. It plays a crucial role in the anterior pituitary where it controls the synthesis and secretion of thyroid stimulating hormone and prolactin. The TRHR-Hek293 assay is a cell-based assay, and it has the potential to screen G protein-coupled receptors. A compound/drug can either activate (agonist) or suppress (antagonist) GPCRs that can be monitored by levels of intracellular calcium. In this assay, the Tox21 10K compound library was screened to identify potential TRHR antagonists.
Tox21 Assay Protocol Summary:
The TRHR-Hek293 cells were dispensed at 1500cells/4uL/well in 1536-well black-clear bottom plates using a Multidrop dispenser. After the assay plates were incubated at a 37 C/5% CO2 incubator for 18 hours, 4 uL of Dye-Loading Solution was added to each well. The plates were incubated at 37 C for 2 hours. For agonist mode, 23 nL of compounds dissolved in DMSO, positive controls or DMSO only was transferred to the assay plate by a pin tool. The fluorescence intensity in the plates was measured using FDSS 7000EX kinetic plate reader for 3 min at 1 sec intervals. For antagonist mode, 23 nL of compounds dissolved in DMSO, positive controls or DMSO only was transferred to the assay plate by a pin tool. After 5 min incubation at room temperature, 1 uL of TRH was added on the top of the cell/compound mixtures to achieve a final agonist concentration of 1 nM. The fluorescence intensity in the plates was measured using FDSS 7000EX kinetic plate reader for 3 min at 1 sec intervals. Each test compound was measured at 15 concentrations and in triplicates.
Potency means the concentration at half of the fitted maximal effect.

Question: O=C(O)c1ccc(=O)[nH]c1 was tested. Which Potency did it give?
Answer: inactive

Question: With CCCCC#N as the molecule, how does the Potency read?
Answer: inactive

Question: How did the Potency turn out when C=CCOC(=O)C(C)(C)OC(=O)c1cc(-n2c(=O)cc(C(F)(F)F)n(C)c2=O)ccc1Cl was run?
Answer: inactive

Question: Which Potency does the source give for O=P(OCC(Br)CBr)(OCC(Br)CBr)OCC(Br)CBr (stereo not given) here?
Answer: inactive

Question: For O=C1c2ccccc2C(=O)N1SC(Cl)(Cl)Cl, which Potency is on record?
Answer: 33.3 µM (active)

Question: O=C=NC1CCCCC1 was tested. Which Potency did it give?
Answer: inactive

Question: Which Potency does the source give for CC(Cl)C(=O)O (stereo not given) here?
Answer: inactive

Question: How did the Potency turn out when CN1CC[C@]23c4c5ccc(O)c4O[C@H]2[C@@H](O)CC[C@H]3[C@H]1C5 was run?
Answer: inactive

Question: For O=[N+]([O-])/C=C/c1ccccc1, which Potency is on record?
Answer: inactive

Question: How did the Potency turn out when COCc1cnc(C2=NC(C)(C(C)C)C(=O)N2)c(C(=O)O)c1 (stereo not given) was run?
Answer: inactive

Question: How did the Potency turn out when CN1C(=O)CN=C(c2ccccc2)c2cc([N+](=O)[O-])ccc21 was run?
Answer: inactive

Question: For C=CCc1ccccc1O, which Potency is on record?
Answer: inactive

Question: For O=C(NCNC(=O)NC1C(=O)NC(=O)N1CO)NC1C(=O)NC(=O)N1CO (stereo not given), which Potency is on record?
Answer: inactive

Question: For O=C(N[C@H]1CN2CCC1CC2)c1ccc2c(c1)OCCO2, which Potency is on record?
Answer: inactive

Question: How did the Potency turn out when O=[N+]([O-])O[C@H]1CO[C@H]2[C@@H]1OC[C@H]2O[N+](=O)[O-] was run?
Answer: inactive

Question: For CCCC[P+](CC)(CCCC)CCCC (tested in a mixture with another compound), which Potency is on record?
Answer: inactive

Question: For CCCCCCCCCCCCCCCl, which Potency is on record?
Answer: inactive

Question: For CN(C1CCCCC1)C1CCCCC1, which Potency is on record?
Answer: inactive

Question: For CCC(C)(C)O, which Potency is on record?
Answer: inactive

Question: Which Potency does the source give for CCC[N+](CCC)(CCC)CCC here?
Answer: inactive

Question: For CCC1(CC)C(=O)NC(=O)NC1=O, which Potency is on record?
Answer: inactive

Question: How did the Potency turn out when C=CCc1ccc(OC(=O)Cc2ccccc2)c(OC)c1 was run?
Answer: inactive

Question: For CCOc1cccc(C2(N3CCN(c4ccccc4)CC3)CCC(C)CC2)c1 (stereo not given), which Potency is on record?
Answer: inactive

Question: Which Potency does the source give for CCCN(CCC)c1c([N+](=O)[O-])cc(C(C)C)cc1[N+](=O)[O-] here?
Answer: inactive

Question: For CCOP(=S)(OCC)Oc1ccc(S(C)=O)cc1 (stereo not given), which Potency is on record?
Answer: inactive

Question: How did the Potency turn out when C[C@H](N)[C@H](O)c1ccc(O)c(O)c1 was run?
Answer: inactive

Question: Which Potency does the source give for COc1cc(CC(C)N)c(OC)cc1Br (stereo not given) here?
Answer: inactive

Question: For COC1=CC(=O)O[C@@H](/C=C/c2ccc3c(c2)OCO3)C1, which Potency is on record?
Answer: inactive

Question: Which Potency does the source give for Cc1ccc(N)c(C)c1 here?
Answer: inactive

Question: With O=S(=O)(c1ccccc1)c1ccccc1 as the molecule, how does the Potency read?
Answer: inactive

Question: O=C(O)C(F)(F)C(F)(F)C(F)(F)C(F)(F)C(F)(F)C(F)(F)C(F)(F)C(F)(F)F was tested. Which Potency did it give?
Answer: inactive

Question: CCCCCCCCP(=O)(O)O was tested. Which Potency did it give?
Answer: inactive

Question: With CCOC(=O)C1OC1(C)c1ccccc1 (stereo not given) as the molecule, how does the Potency read?
Answer: inactive

Question: CCCCCl was tested. Which Potency did it give?
Answer: inactive

Question: With Cc1cnc(C2=NC(C)(C(C)C)C(=O)N2)c(C(=O)O)c1 (stereo not given) as the molecule, how does the Potency read?
Answer: inactive

Question: With O=C(O)C(F)(F)C(F)(F)C(F)(F)C(F)(F)C(F)(F)F as the molecule, how does the Potency read?
Answer: inactive

Question: How did the Potency turn out when CCSCc1ccccc1OC(=O)NC was run?
Answer: inactive

Question: How did the Potency turn out when C[C@H]1[C@@H]2Cc3ccc(O)cc3[C@@]1(C)CCN2C was run?
Answer: inactive

Question: For CC(C)(C)CC(C)(C)c1ccc(O)cc1, which Potency is on record?
Answer: inactive

Question: Which Potency does the source give for CN1CC[C@]23c4c5ccc(O)c4O[C@H]2[C@@H](O)C=C[C@H]3[C@H]1C5 here?
Answer: inactive
